Structures are written as SMILES. About 83,000 compounds went through this panel and 20% of them were active in at least one assay; those are over-represented in the sample as a whole.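 48-hour exposure, single concentration, 96-well plates; percent growth endpoint where 0 means no net growth. Active: below 10.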 Unmarked numbers belong to inactive results. Active and inactive are the calls of the source.

The subject of this experiment is LOX IMVI melanoma. As to the kind of experiment: NCI-60 one-dose screen, 48 h (100 = growth as untreated, 0 = no growth, -100 = all killed). To be noted: 10 µM unless noted. As for the experimental part: Growth inhibition of the LOX IMVI human tumor cell line is measured as a screen for anti-cancer activity. Cells are grown in 96 well plates and exposed to the test compound for 48 hours. Compounds are tested at a single concentration, which is 10^-5 M for most compounds. The reported endpoint is percent growth (GI% or GIPRCNT), where numbers from 0 - 100% represent growth inhibition, and numbers from -100% - 0 represent cell death. For example, a value of 40 represents 60% growth inhibition. A value of 0 means no net growth occurred over the course of the experiment. A value of -40 indicates 40% of cells at the beginning of the experiment died by the end of the experiment. A value of -100 means all cells are dead at the end of the experiment.
NCI-60 Human Tumor Cell Lines Screen was performed using the standard one-dose NCI protocol, which is described in more detail at https://dtp.cancer.gov/discovery_development/nci-60/default.htm.
Compounds with GIPRCNT values below 10 were considered active. Activity score was based on GIPRCNT using the following formula: […]
Score is 0 for GIPRCNT values of 100 or above, 50 for GIPRCNT values of 0, and 100 for GIPRCNT values of -100.
Take `O=[N+]([O-])c1ccc(/C=C/C=C/c2ccc(S(=O)(=O)F)cc2)c(Cl)c1`: the growth was 102%.
On to `C=CC(O)CN1CC1CC` (stereo not given), for which the growth was 92.6%.
Under `NC(Cc1ccc(O)cc1)C(=O)N/N=C/c1ccc(N(CCCl)CCCl)cc1` (stereo not given) stands 44.4%; under `CN1CCN(C(=O)COc2ccc(/C=C3\CC4C5CC=C6CC(Cl)CCC6(C)C5CCC4(C)C3=O)cc2)CC1` (stereo not given), 23.5%.
Take `COc1ccc(OC)c(/C=C(/C)[N+](=O)[O-])c1`: the growth is -88.6% (active).
Under `CNC(=O)Oc1ccccc1` stands 106%.
For the compound `ClCCN(CCCl)c1nc(Cl)c(C2CC(c3ccccc3)=NN2c2ccccc2)s1` (stereo not given), the growth was 85.3%.
`O=CN1N=C(c2ccccc2)CC1c1sc(N(CCCl)CCCl)nc1Cl` (stereo not given): the growth is 98.6%.
Under `O=C(N/N=C/c1ccc([N+](=O)[O-])o1)c1cc([N+](=O)[O-])cc([N+](=O)[O-])c1O` stands 84.5%; under `Clc1ccc(SSC(Cl)(Cl)Cl)cc1`, 103%.
Under `COc1cc(CNCCc2ccc(Cl)cc2)cc(OC)c1O` stands 70.7%; under `COc1ccc(CN2CCN(Cc3ccccc3)CC2)c(O)c1`, 92.1%.
As for `CC(C)(C)[Si](C)(C)OC1[C@@H](O[Si](C)(C)C(C)(C)C)[C@@H](CNC(=O)NC(=O)CF)O[C@H]1n1cnc2c(NC(=O)Nc3ccccc3)ncnc21` (stereo not given in full), the growth was 12.2%.
As to `CNC(=O)Oc1cc(C(C)C)ccc1Sc1ccc(C(C)C)cc1OC(=O)NC`, the growth is 62.2%.
Under `COc1cc[c]([Hg][Cl])cc1` stands -84.2% (active); under `CC1(C)N=C(N)N=C(N)N1c1ccc(CCCCc2ccc(S(=O)(=O)F)cc2)cc1`, 15.2%; under `CCC[CH2][Sn]1([CH2]CCC)[O]C(=O)c2cccc([N+](=O)[O-])c2C(=O)[O]1`, -72% (active).
Under `CN(Cc1cccnc1)N=O` stands 93.5%; under `Cc1cc(NC(=O)/C=C/c2ccc([N+](=O)[O-])cc2)ccc1S(=O)(=O)F`, 102%; under `C[CH2][Sn]([CH2]C)([CH2]C)[NH]S(=O)(=O)c1ccc(C)cc1`, 92.3%.
Under `C/C(=N/OC(=O)N(C)C)c1ccc(Cl)cc1Cl` stands 97.8%; under `CCOc1cc(/C=N\Nc2nnc(C)n2N)c(C)cc1N(CCCl)CCCl`, 1.98% (active); under `COc1ccc(/C=C\c2cc(OC)c(OC)c(OC)c2)cc1N/C=C\C(=O)c1c[nH]c2ccccc12`, 19.6%.
In the case of `CC12CCC3C(CC=C4CC(O)CCC43C)C1C/C(=C\N1CCOCC1)C2=O` (stereo not given), the growth is 105%.
For the compound `CC(N)Cc1ccc(O)cc1` (stereo not given), the growth was 99.2%.
Under `OC1(c2ccccc2F)c2ccccc2C2=NCCN21` (stereo not given) stands 96.9%; under `CCOCC1(CCc2ccccc2)C(=O)NC(=S)NC1=O`, 94.9%; under `O=C(CCF)c1ccc(O)cc1`, 95%.
Under `CC1CC=CCC12C(=O)NC(=S)NC2=O` (stereo not given) stands 106%; under `CC1([N+](=O)[O-])COP(=O)(Nc2ccc(F)cc2)OC1` (stereo not given), 84.2%; under `O=S(=O)(Cl)c1ccccc1` (tested in a mixture with another compound), 98.8%.
Under `O=C(NCCNC(=O)c1ccc([As](O)O)cc1)c1ccc([As](O)O)cc1` stands 90.3%; under `CC1(C)N=C(N)N=C(N)N1c1ccc(OCCCCNC(=O)c2ccc(S(=O)(=O)F)cc2)c(Cl)c1`, 25.7%; under `CCCCCCCC(=O)OCC/C=C/C1OC1C1OC(=O)/C=C\C=C\c2nc(oc2C)/C=C(/C)CCC2OC2C1OC(=O)NC(C)=O` (stereo not given), -21.6% (active).
For the compound `CCCC(C)(C)c1ccc2c(c1)OC(C)(C)[C@@H]1CC=C(C)C[C@@H]21`, the growth was 96.3%.
Under `O=[N+]([O-])c1ccc(F)c([N+](=O)[O-])c1F` stands 102%; under `CO[C@@H](c1ccccc1Cl)[C@H](C)OC(N)=O`, 98.1%; under `COc1cc(C2(C#N)CCN(C)CC2)cc(OC)c1OC`, 93.8%.
Under `CN(C)P1(N(C)C)=NP(N(C)C)(N(C)C)=NP(N(C)C)(N(C)C)=N1` stands 92.7%; under `CCCCN(CCCC)CC(O)c1ccccc1` (stereo not given), 103%.

For the origin of these results see PubChem BioAssay (NCI).
